USP1 inh: inhibitors of human USP1/UAF1 deubiquitinase; AID 743255; O94782; Potency, µM (titrated, usually from 57.1 µM), for the others: at the top dose activity change, negative = inhibition, hits mostly inhibitors; actives 0.23% (n = 390,000); recombinant USP1/UAF1, Ub-Rhodamine cleavage fluorescence; further: on the % scale 0 is the no-effect control and ±100 the full control effect; nearly all actives have a fitted effect of over 60% in size
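High-throughput fluorogenic screen: 1nM USP1/UAF1 complex, Ub-Rho substrate 150nM final, 50mM HEPES pH 7.8 with 0.5mM EDTA, 0.1 mg/ml BSA, 1mM TCEP and 0.01% Tween-20.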
EPAC2 ag: agonists of human EPAC2 (RAPGEF4). actives 0.079% (n = 360,000). EPAC2 activation, biochemical qHTS; response scale: 100% = 6.5 mM cAMP response. Potency, µM (highest dose often 154 µM), inactives show at the highest dose activation, most hits filed as activators. AID 720711; further: nearly all actives have a fitted effect of over 50% in size
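Readout is BODIPY fluorescence (480 nm excitation, 540 nm emission), which falls as labeled GDP is exchanged off Rap1B. EPAC2 at 100 nM acted on 250 nM RAP1B-BODIPY-GDP with 50 uM GDP present.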
EPAC2 antag: antagonists of human EPAC2 | EPAC2 GEF exchange of Rap1B-BODIPY-GDP, fluorescence | Potency, µM (top dose mostly 114 µM), without a hit: top-dose activity, negative = inhibition, most hits filed as inhibitors | actives 0.18% (n = 360,000) | AID 720708; further: on the % scale 0 is the no-effect control and ±100 the full control effect; nearly all actives have a fitted effect of over 45% in size
EPAC1 ag: EPAC1 (human) agonism. O95398. EPAC1 agonist qHTS, biochemical assay; response scale: 100% = response to 6.5 mM cAMP. Potency, µM (doses to about 154 µM), inactives show at the highest dose activation, most hits filed as activators. actives 0.073% (n = 360,000); further: nearly all actives have a fitted effect of over 60% in size
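Nucleotide exchange assay: 100 nM EPAC1 with 250 nM Rap1B loaded with BODIPY-GDP and 50 uM GDP, room temperature. Fluorescence (480/540 nm) read every 5 min for 30 min; signal change normalized to 6.5 mM cAMP as full agonist.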
EPAC1 antagonist: blocks human EPAC1 exchange factor. O95398. EPAC1 GEF assay, Rap1b-BODIPY-GDP exchange fluorescence. Potency, µM (top dose mostly 115 µM), for the others: at the highest dose activity change, negative = inhibition, usual class: inhibitors. actives 0.14% (n = 360,000). AID 720709;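 further: plate controls were vehicle for no effect and positive control for full effect; nearly all actives have a fitted effect of over 50% in size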
The depositor's hits bear a star. The list is not random: actives were taken first. Their share in the collection is about 0.49%. The call rests on the fitted dose curve; in most records, active means well fitted curve in the direction sought with a large enough effect; inconclusive means small, poorly fitted or top-dose-only effect, or another doubt; inactive means no such curve, though single readings can be large; an effect the other way counts as inactive or inconclusive. Potency means the concentration at half of the fitted maximal effect.

Results for CCCCCCOC(=O)C(C#N)c1nc2ccccc2nc1N1CCCCC1 (stereo not drawn) ?
USP1 inh: -8%; EPAC2 ag: 19%; EPAC2 antag: -4%; EPAC1 ag: 112µM*; EPAC1 antagonist: 95%

What do the screens show for `CCOc1ccc(/C=C2\SC(=S)N(C)C2=O)cc1OC`?
USP1 inh: -21%; EPAC2 ag: -1%; EPAC2 antag: 4%; EPAC1 ag: 6%; EPAC1 antagonist: 31%

Results for O=C(O)c1cccc(CN2C(=O)c3ccccc3C2=O)c1 ?
USP1 inh: -31%; EPAC2 ag: 15%; EPAC2 antag: 3%; EPAC1 ag: -1%; EPAC1 antagonist: -21%

Results for CCCC1Nc2ccc(C(=O)O)cc2C2C=CCC12 (stereo not drawn) ?
USP1 inh: -17%; EPAC2 ag: -4%; EPAC2 antag: -8%; EPAC1 ag: -1%; EPAC1 antagonist: 18%

What do the screens show for `Cc1cc(CSc2ccc(Cl)cc2)ccc1N`?
USP1 inh: -23%; EPAC2 ag: 17%; EPAC2 antag: 16µM*; EPAC1 ag: 6%; EPAC1 antagonist: -4%

Results for CCN(CC)CCNC(=O)Cn1ncc2c3ccccc3n(Cc3ccc(Cl)cc3)c2c1=O ?
USP1 inh: -15%

Results for CCOC(=O)c1c(CSc2ccccc2)n(C)c2cc(Br)c(OCC(O)CNC(CO)(CO)CO)cc12 (stereo not drawn) ?
USP1 inh: inconclusive; EPAC2 ag: inconclusive; EPAC2 antag: 40µM*; EPAC1 ag: 7%; EPAC1 antagonist: -11%

How did N#CC1C(=O)NC(=O)C(C#N)C12CCCC2 (stereo not drawn) do in these assays?
EPAC2 ag: -2%; EPAC2 antag: 1%; EPAC1 ag: -3%; EPAC1 antagonist: 1%

Results for COc1ccc(/C=C2\SC(=S)NC2=O)cc1OS(=O)(=O)c1ccc(NC(C)=O)cc1 ?
USP1 inh: -19%; EPAC2 ag: -6%; EPAC2 antag: 50µM*; EPAC1 ag: -7%; EPAC1 antagonist: inconclusive

How did CCOC(=O)N1CCN(c2cc(NCCC(=O)O)c3c4c(onc24)-c2ccccc2C3=O)CC1 do in these assays?
USP1 inh: 14µM*; EPAC2 ag: 11%; EPAC2 antag: -17%; EPAC1 ag: 1%; EPAC1 antagonist: 16%

How did CCOc1cc(/C=C2\C(=O)N(c3nc(-c4ccc(Br)cc4)cs3)N=C2c2ccccc2)ccc1O do in these assays?
USP1 inh: inconclusive; EPAC2 ag: -14%; EPAC2 antag: 3%; EPAC1 ag: -5%; EPAC1 antagonist: 35µM*

Results for Cn1nc(-c2ccccn2)nc2c(=O)n(C)c(=O)nc1-2 ?
USP1 inh: 0.032µM*; EPAC2 ag: inconclusive; EPAC2 antag: inconclusive; EPAC1 ag: -5%; EPAC1 antagonist: inconclusive

How did COc1cccc(OC)c1-c1nn2c(-c3cc(-c4ccccc4)n[nH]3)nnc2s1 do in these assays?
USP1 inh: inconclusive; EPAC2 ag: inconclusive; EPAC2 antag: 11µM*; EPAC1 ag: inconclusive; EPAC1 antagonist: 40µM*

Results for O=C(N/N=C/c1cc(Br)c(O)c(Br)c1)c1cc2c(ccc3ccccc32)o1 ?
USP1 inh: inconclusive; EPAC2 ag: 8%; EPAC2 antag: -14%; EPAC1 ag: -4%; EPAC1 antagonist: 28µM*

How did COc1ccc(CCN2CCC(CNC(=O)c3cnn(-c4ccc(C)cc4)c3C3CCN(C(=O)OC(C)(C)C)CC3)CC2)cc1 do in these assays?
USP1 inh: -19%

How did COc1ccc(N2C(=O)[C@@H]3[C@H](C2=O)[C@H]2c4ccccc4C=CN2[C@@H]3C(=O)Nc2ccccc2)cc1 do in these assays?
USP1 inh: inconclusive; EPAC2 ag: -10%; EPAC2 antag: 13%; EPAC1 ag: 0%; EPAC1 antagonist: -7%

What do the screens show for `O=c1[nH]c(Nc2ccccc2)cc2ccccc12`?
USP1 inh: 2.5µM*; EPAC2 ag: 6%; EPAC2 antag: inconclusive; EPAC1 ag: -6%; EPAC1 antagonist: 50µM*

Results for COc1ccc(C)cc1NC(=O)CN(c1cc(C(F)(F)F)ccc1Cl)S(C)(=O)=O ?
USP1 inh: -19%

How did CCCCCc1c2c(cc(O)c1C(=O)O)OC(=O)c1c(cc(OC)cc1C(=O)CCCC)O2 do in these assays?
USP1 inh: inconclusive; EPAC2 ag: -6%; EPAC2 antag: 50µM*; EPAC1 ag: -11%; EPAC1 antagonist: 50µM*

What do the screens show for `N#C/C(=C\c1cn(Cc2ccc(C#N)cc2)c2ccccc12)C(=O)NCc1cccs1`?
USP1 inh: -5%; EPAC2 ag: 79µM*; EPAC2 antag: 20%; EPAC1 ag: 0%; EPAC1 antagonist: 9%

What do the screens show for `CC1=NN(c2ccccc2)C(=O)/C1=C\c1c(C)[nH]n(-c2ccccc2)c1=O`?
USP1 inh: -21%; EPAC2 ag: -4%; EPAC2 antag: -2%; EPAC1 ag: 9%; EPAC1 antagonist: 13%

What do the screens show for `CC(C)CCN1C(=O)c2cccc3c(N)ccc(c23)C1=O`?
USP1 inh: inconclusive; EPAC2 ag: inconclusive; EPAC2 antag: 38%; EPAC1 ag: 71µM*; EPAC1 antagonist: 25%

Results for Cc1ccc(C)c(S(=O)(=O)Nc2ccc(C(=O)NCC(c3ccco3)N(C)C)cc2)c1 (stereo not drawn) ?
USP1 inh: -17%; EPAC2 ag: -6%; EPAC2 antag: 7%; EPAC1 ag: 112µM*; EPAC1 antagonist: -11%

How did CCC(CN(C)C)Oc1cc(NCc2ccccc2)c2ncn(C(C)C)c2c1 (stereo not drawn) do in these assays?
USP1 inh: 28µM*; EPAC2 ag: 1%; EPAC2 antag: 15%; EPAC1 ag: -6%; EPAC1 antagonist: inconclusive

How did C[C@@H]1CC[C@@]23COC(=O)C2=CCC[C@@H]3[C@@]1(C)CC/C(=C/CO)CO do in these assays?
USP1 inh: -24%; EPAC2 ag: -1%; EPAC2 antag: 6%; EPAC1 ag: -16%; EPAC1 antagonist: -20%

What do the screens show for `CCc1ccccc1N(C)C(=O)c1cc2c(Cl)nc3ccc(C)cc3c2s1`?
USP1 inh: -2%

How did CCOC(=O)Cc1csc(NS(=O)(=O)c2ccccc2)n1 do in these assays?
USP1 inh: -16%; EPAC2 ag: -6%; EPAC2 antag: -2%; EPAC1 ag: -1%; EPAC1 antagonist: 5%

Results for COc1cc(S(=O)(=O)Nc2ccccc2C)ccc1Cl ?
USP1 inh: -20%; EPAC2 ag: 6%; EPAC2 antag: 28µM*; EPAC1 ag: -1%; EPAC1 antagonist: 10%

How did CCOc1ccc(-n2c(C)nc3cc(C(=O)NCc4ccc(C)cc4)ccc32)cc1 do in these assays?
USP1 inh: -7%

Results for CCCOc1ccc(-c2nonc2NC(=O)c2oc3ccc(Cl)cc3c2C)cc1OCCC ?
USP1 inh: -14%

Results for CC(C)N(C(=O)Nc1ccc2nsnc2c1)C(C)C ?
USP1 inh: 6.3µM*; EPAC2 ag: inconclusive; EPAC2 antag: inconclusive; EPAC1 ag: 17%; EPAC1 antagonist: inconclusive

Results for COC(=O)c1ccc(OC)c(-c2c(OC)cc(OC)cc2OC)c1 ?
USP1 inh: -7%; EPAC2 ag: -12%; EPAC2 antag: -8%; EPAC1 ag: -8%; EPAC1 antagonist: 1%
